Reference: PubChem BioAssay (Tox21)
Results filed as inconclusive are left out. Calls of active or inactive are those of the source. Unless noted, calls follow the shape of the dose curve; as a rule, active = well fitted curve in the direction sought with a large enough effect in the repeat runs; inconclusive = weak or mixed curves; inactive = no such curve, though single readings can be large; an effect the other way counts as inactive or inconclusive.

How the values were obtained:
[1] = qHTS assay to identify small molecule phospholipidosis (PLD) inducers (AID 1259344; active = well fitted curve in the direction sought with a large enough effect; an effect the other way counts as inactive or inconclusive)
In short: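 HepG2 cells, 900/well, treated with compound plus LipidTOX Red for 24 h at 37 C; amiodarone positive and DMSO negative controls. Fixed with paraformaldehyde/Hoechst, then high-content imaging scored LipidTOX pit count and integrated intensity per well and per cell.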

[2] = qHTS assay to identify small molecule HDAC inhibitors (AID 1259364); also: nearly all actives have a fitted effect of over 45% in size; also: potency is read from the fitted curve at half-maximal effect; as to activity change, negative = inhibition: top concentration of the series differs between compounds
In short: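 Luminescence from a cell-permeant luminogenic class I/II HDAC substrate reports endogenous deacetylase activity in intact HCT-116 cells treated with compounds for 2 h.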

[3] = qHTS assay to identify small molecule HDAC inhibitors - cell viability counter screen (AID 1259365); also: nearly all actives have a fitted effect of over 50% in size; also: potency is read from the fitted curve at half-maximal effect; as to activity change, negative = cytotoxicity: series mostly up to about 92 µM
In short: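 Wild-type HCT-116 cells were seeded at 1,500 per well, incubated overnight at 37 C, then exposed to compounds in DMSO for 2hr. Viability was read by CellTiter-Glo luminescence after 30min at room temperature.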

[4] = qHTS assay to identify small molecule agonists of the sonic hedgehog signaling (Shh) pathway - cell viability counter screen (AID 1259366); also: nearly all actives have a fitted effect of over 50% in size; also: potency is read from the fitted curve at half-maximal effect
In short: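 NIH/3T3-derived 3T3 Gli1-Luc cells (stable Gli1-responsive firefly luciferase reporter) were seeded, rested 4 hr at 37 C/5% CO2, then exposed to compounds in DMSO for 24 hr; viability was read by CellTiter-Fluor fluorescence in the same wells.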

[5] = qHTS assay to identify small molecule agonists of the sonic hedgehog signaling (Shh) pathway (AID 1259368; calls by dose curve; also: nearly all actives have a fitted effect of over 15% in size; also: potency is read from the fitted curve at half-maximal effect; as to activity change: series mostly up to about 92 µM)
In short: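 3T3Gli1-Luc (NIH/3T3 clone, stable Gli1-Luc); 4 hr pre-incubation, then cpd in DMSO 24 hr, 37 C/5% CO2; luciferase reagent 30 min RT; luminescence.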

[6] = qHTS assay to identify small molecule antagonists of the sonic hedgehog signaling (Shh) pathway (AID 1259369; calls by dose curve; also: nearly all actives have a fitted effect of over 45% in size; also: potency is read from the fitted curve at half-maximal effect)
In short: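 3T3Gli1-Luc, conditioned-medium-stimulated, 24hr cpd, 37C/5% CO2; Gli1-driven firefly Luc luminescence after 30min RT with luciferase reagent. Cells plated 4hr before cpd.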

[7] = qHTS assay to identify small molecule agonists of the androgen receptor (AR) signaling pathway in the presence of an antagonist - cell viability counter screen (AID 1259379); also: nearly all actives have a fitted effect of over 25% in size; also: potency is read from the fitted curve at half-maximal effect;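 as to activity change, negative = cytotoxicity: MDA-kb2 human breast cancer cells carrying an MMTV luciferase reporter; series mostly up to about 92 µM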
In short: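 Cells: MDA-kb2 (MMTV-luc, AR and GR elements), 3,000/well, 5 hr settle. Added: nilutamide 3.0uM final, then compounds (15 conc.). Incubation: 16 hr, 37C, no CO2. Read-out: CellTiter-Fluor, 1 hr, fluorescence.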

[8] = qHTS assay to identify small molecule antagonists of the sonic hedgehog signaling (Shh) pathway - cell viability counter screen (AID 1259367); also: nearly all actives have a fitted effect of over 55% in size; also: potency is read from the fitted curve at half-maximal effect
In short: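 NIH/3T3-derived Gli1-Luc reporter cells, 2,000/well, plated 4 hr before compound addition, then stimulated with conditioned medium for 24 hr at 37C. Viability measured in the same wells by CellTiter-Fluor fluorescence, reagent added at 23 hr for 1 hr.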

[9] = target: Estrogen receptor beta (Homo sapiens) (UniProt Q92731); assay: qHTS assay to identify small molecule agonists of the estrogen receptor beta (ER-beta) signaling pathway (AID 1259377; active = well fitted activation curve with a large enough effect in the signal ratio in the repeat runs, not every such curve was filed as active; the % refers to the signal ratio)
Sequence of Estrogen receptor beta (Homo sapiens) (Q92731 whole entry, looked up): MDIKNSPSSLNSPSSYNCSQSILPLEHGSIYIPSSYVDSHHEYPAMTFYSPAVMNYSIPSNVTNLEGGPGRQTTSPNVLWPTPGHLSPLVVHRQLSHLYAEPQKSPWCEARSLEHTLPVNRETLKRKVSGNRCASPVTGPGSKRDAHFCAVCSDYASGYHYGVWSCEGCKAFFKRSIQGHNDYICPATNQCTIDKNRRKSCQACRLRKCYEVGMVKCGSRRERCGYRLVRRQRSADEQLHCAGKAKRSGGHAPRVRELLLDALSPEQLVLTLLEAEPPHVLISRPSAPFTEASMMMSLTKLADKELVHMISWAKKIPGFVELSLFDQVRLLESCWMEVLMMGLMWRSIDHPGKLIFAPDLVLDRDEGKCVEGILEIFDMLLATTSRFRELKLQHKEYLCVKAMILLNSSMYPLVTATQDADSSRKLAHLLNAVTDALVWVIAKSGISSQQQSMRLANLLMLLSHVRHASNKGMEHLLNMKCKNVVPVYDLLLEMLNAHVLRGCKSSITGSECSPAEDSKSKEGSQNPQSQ
In short: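 ER-beta-UAS-bla HEK293T (GripTite) cells carrying a UAS-driven beta-lactamase reporter, in medium with 2% charcoal-stripped FBS, were exposed to compounds for 16 hr at 37C; LiveBLAzer B/G FRET substrate was then added and fluorescence read after 2 hours at room temperature.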

[10] = target: Estrogen receptor beta (Homo sapiens) (UniProt Q92731); assay: qHTS assay to identify small molecule antagonists of the estrogen receptor beta (ER-beta) signaling pathway (AID 1259378; active = well fitted inhibition curve with a large enough effect in the signal ratio in the repeat runs, not every such curve was filed as active; the % refers to the signal ratio; also: potency is read from the fitted curve at half-maximal effect)
In short: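 ER-beta-UAS-bla HEK293T cells in 2% charcoal-stripped FBS medium treated with compound plus 1nM final 17-beta-estradiol for 16 hr at 37C. Beta-lactamase reporter read by FRET substrate fluorescence after 2 hours at room temperature.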
% is scaled to controls: 0 for no effect and ±100 for the full control effect.

CCCC(=O)c1cc(O)c(O)cc1O
active: Potency [4] 54.5 µM | Potency [6] 27.3 µM | Potency [7] 54.5 µM
inactive: PLD induction [1] -3.64% [at 3.15 µM] | Potency [2] | Potency [3] | Potency [5]

CCN(CC)c1ccc(C=O)c(O)c1
inactive: Potency [2] | Potency [3] | Potency [4] | Potency [8] | Potency [5] | Potency [6]

Cc1cccc(C)c1C
inactive: Potency [2] | Potency [3] | Potency [4] | Potency [8] | Potency [5] | Potency [6]

C[C@@H]1C[C@H]2[C@@H]3C[C@H](F)C4=CC(=O)C=C[C@]4(C)[C@@]3(Cl)[C@@H](O)C[C@]2(C)[C@H]1C(=O)COC(=O)C(C)(C)C
inactive: Potency [1]

CN1CCN(CCCN2c3ccccc3Sc3ccc(C(F)(F)F)cc32)CC1
active: Potency [4] 26.6 µM | Potency [6] 10.6 µM
inactive: Potency [2] | Potency [3] | Potency [8] | Potency [5]

Oc1ccc(Cl)cc1C1CCCC1
inactive: Potency [2] | Potency [3] | Potency [4] | Potency [8] | Potency [5] | outcome [9] | Potency [7]

CN1CCN(CCCN2c3ccccc3Sc3ccc(Cl)cc32)CC1
inactive: Potency [2] | Potency [3] | Potency [5] | Potency [7]
active: Potency [4] 10.6 µM | Potency [6] 16.8 µM

S=C1NC=NC2N=CNC12 (configuration not stated)
inactive: Potency [2] | Potency [3] | Potency [4] | Potency [8] | Potency [5] | Potency [6] | Potency [7]

CCCCCCCCSCc1cc(C)c(O)c(CSCCCCCCCC)c1
inactive: Potency [2] | Potency [3] | Potency [4] | Potency [5] | Potency [7]

CC(C)(c1ccc(Oc2ccc(N)cc2)cc1)c1ccc(Oc2ccc(N)cc2)cc1
active: Potency [7] 54.5 µM
inactive: Potency [2] | Potency [3] | Potency [4] | Potency [8] | Potency [5] | outcome [9]

CC1=CC[C@@H](C(C)(C)O)CC1
inactive: Potency [2] | Potency [3] | Potency [4] | Potency [8] | Potency [5] | Potency [6] | Potency [7]

CC(C)(C)c1ccc(OC2CCCCC2O)cc1 (configuration not stated)
inactive: Potency [2] | Potency [3] | Potency [4] | Potency [5] | Potency [7]
active: Potency [6] 38.6 µM

O=S(=O)(c1ccc(OCc2ccccc2)cc1)c1ccccc1O
inactive: Potency [2] | Potency [3] | Potency [4] | Potency [5]

Cc1ccc(C2OC[C@@H]3OC(c4ccc(C)cc4)O[C@H]([C@H](O)CO)[C@@H]3O2)cc1 (some centres not stated)
inactive: Potency [2] | Potency [3] | Potency [4] | Potency [8] | Potency [5] | Potency [6] | Potency [7]

C=CC(=O)O[C@H]1C[C@@H]2CC[C@@]1(C)C2(C)C
inactive: Potency [2] | Potency [3] | Potency [4] | Potency [8] | Potency [5] | outcome [9] | Potency [10]

C1=CCCC1
inactive: Potency [2] | Potency [3] | Potency [4] | Potency [8] | Potency [5] | Potency [6] | Potency [7]

Cc1cc(F)ccc1-c1cc(N2CC[C@@H](O)[C@H]2CO)ncc1N(C)C(=O)C(C)(C)c1cc(C(F)(F)F)cc(C(F)(F)F)c1
active: Potency [4] 42.6 µM | Potency [10] 19 µM | Potency [7] 53.6 µM
inactive: Potency [2] | Potency [3] | Potency [5]

O=C(O)CN(CCCN(CC(=O)O)CC(=O)O)CC(=O)O
active: Potency [10] 2.31 µM
inactive: activity change, negative = inhibition [2] 1.25% [at 19 µM] | activity change, negative = cytotoxicity [3] -1.94% [at 19 µM] | viability change, negative = cytotoxic [4] -10.7% [at 19 µM] | viability change, negative = cytotoxic [8] -4.5% [at 19 µM] | activity change [5] -1.26% [at 18.9 µM, stronger effect = higher value] | activity change, negative = cytotoxicity [7] -2.17% [at 19 µM]

C=C(C)CCO
inactive: Potency [2] | Potency [3] | Potency [4] | Potency [8] | Potency [5] | Potency [7]

C=Cc1ccncc1
inactive: Potency [2] | Potency [3] | Potency [4] | Potency [8] | Potency [5] | Potency [6] | Potency [7]

COc1cc(OC)nc(NC(=O)NS(=O)(=O)Nc2ccccc2C(=O)N(C)C)n1
inactive: Potency [2] | Potency [3] | Potency [4] | Potency [8] | Potency [5] | Potency [10] | Potency [7]

C/C(=N\[Si](C)(C)C)O[Si](C)(C)C
inactive: Potency [2] | Potency [3] | Potency [4] | Potency [8] | Potency [5] | Potency [6] | Potency [7]

C1CCSC1
inactive: Potency [2] | Potency [3] | Potency [4] | Potency [8] | Potency [5] | Potency [6] | Potency [7]

CN(C)CCOc1ccc(/C(=C(/CCCl)c2ccccc2)c2ccccc2)cc1
inactive: Potency [2] | Potency [3] | Potency [5]
active: Potency [4] 51 µM | Potency [6] 36.1 µM

C=C[Si](C)(C)Cl
inactive: activity change, negative = inhibition [2] 3.64% [at 8.39 µM] | activity change, negative = cytotoxicity [3] -0.871% [at 8.39 µM] | viability change, negative = cytotoxic [4] 9.73% [at 8.39 µM] | viability change, negative = cytotoxic [8] -1.01% [at 8.39 µM] | activity change [5] 1.18% [at 8.39 µM, stronger effect = higher value] | activity change, negative = cytotoxicity [7] -1.9% [at 8.39 µM]

C=CCc1cc(S(=O)(=O)c2ccc(O)c(CC=C)c2)ccc1O
active: Potency [8] 24.3 µM
inactive: Potency [2] | Potency [3] | Potency [5] | Potency [6]

CC/C=C(\C)C=O
inactive: Potency [2] | Potency [3] | Potency [4] | Potency [8] | Potency [5] | Potency [6] | Potency [7]

C/C=C/C(=O)C1=C(C)C=CCC1(C)C
inactive: Potency [2] | Potency [3] | Potency [4] | Potency [8] | Potency [5] | Potency [6] | Potency [7]

CCOc1nc(F)cc2nc(S(=O)(=O)Nc3c(Cl)cccc3C(=O)OC)nn12
inactive: Potency [2] | Potency [3] | Potency [4] | Potency [8] | Potency [5] | Potency [6] | Potency [7]

Nc1ccc(Oc2cccc(Oc3ccc(N)cc3)c2)cc1
active: Potency [6] 8.63 µM
inactive: Potency [2] | Potency [3] | Potency [4] | Potency [5] | Potency [7]

CCCCCCCCCCCCCCCCCCNC(=O)OC1CCN(C(=O)OC[C@H](COC(=O)N(Cc2cccc[n+]2CC)C(=O)c2ccccc2OC)OC)CC1
active: Potency [6] 26.6 µM | Potency [7] 26.6 µM
inactive: Potency [2] | Potency [3] | Potency [4] | Potency [8] | Potency [5]

O=C1CCC/C=C\CCCCCCCCCC1
inactive: Potency [2] | Potency [3] | Potency [4] | Potency [5] | outcome [9] | Potency [10]

c1ccc(-c2ccccc2-c2ccccc2)cc1
inactive: Potency [2] | Potency [3] | Potency [5]
active: Potency [8] 43.3 µM | Potency [6] 15.4 µM

CCNc1nc(NC(C)(C)C)nc(OC)n1
inactive: Potency [2] | Potency [3] | Potency [4] | Potency [8] | Potency [5] | Potency [10]

N#CCCOCCC#N
inactive: Potency [2] | Potency [3] | Potency [4] | Potency [8] | Potency [5] | outcome [9] | Potency [10] | Potency [7]

CCOC(=O)C1=NN(c2ccc(Cl)cc2Cl)C(C)(C(=O)OCC)C1 (configuration not stated)
inactive: Potency [2] | Potency [3] | Potency [4] | Potency [8] | Potency [5] | outcome [9] | Potency [7]

CCC(=O)OC/C=C(\C)CCC=C(C)C
inactive: Potency [2] | Potency [3] | Potency [4] | Potency [8] | Potency [5] | Potency [6] | Potency [7]

O=C(Nc1ccc([N+](=O)[O-])cc1)Nc1ccc([N+](=O)[O-])cc1 (tested in a mixture with another compound)
inactive: Potency [2] | Potency [3] | Potency [4] | Potency [8] | Potency [5] | Potency [10] | Potency [7]

Cc1ccc2nc(-c3ccc(N)cc3)sc2c1S(=O)(=O)O
active: Potency [2] 3.8 µM | Potency [5] 1.9 µM
inactive: Potency [3] | Potency [4] | Potency [8] | Potency [6] | Potency [7]

Brc1cc(Br)cc(Br)c1
inactive: Potency [2] | Potency [3] | Potency [4] | Potency [8] | Potency [5] | Potency [7]

Cc1cc(Br)ccc1NC(=O)CCl
inactive: Potency [2] | Potency [3] | Potency [5]
active: Potency [4] 9.69 µM | Potency [8] 19.3 µM | Potency [6] 4.33 µM | Potency [7] 54.5 µM

CC(=O)Nc1ccc(N=Nc2cc(C)ccc2O)cc1
inactive: Potency [3] | Potency [4] | outcome [9]
active: Potency [2] 2.73 µM | Potency [6] 15.4 µM

COc1ccc(OC)c(N=Nc2c(O)ccc3ccccc23)c1
inactive: Potency [5] | outcome [9] | Potency [10]
active: Potency [2] 27.3 µM | Potency [3] 24.3 µM | Potency [4] 13.7 µM | Potency [8] 13.7 µM | Potency [7] 24.3 µM

Oc1ccc2c(c1)CCC2
inactive: Potency [2] | Potency [3] | Potency [4] | Potency [8] | Potency [5] | Potency [10]

Cn1c(=O)[nH]c2ncn(C)c2c1=O
inactive: Potency [2] | Potency [3] | Potency [4] | Potency [8] | Potency [5] | Potency [6] | Potency [7]

COc1ccc2ccccc2c1
inactive: Potency [2] | Potency [5]
